# Experimental data: PubChem BioAssay (NCATS)
# Records with an inconclusive call do not appear. Unmarked numbers belong to inactive results. Unless noted, the call rests on the fitted dose curve; in most records, active means well fitted activation curve with a large enough effect; inconclusive means small, poorly fitted or top-dose-only effect; inactive means flat fitted curve, though single readings scatter.
# System: not listed separately
# Experiment: Validation screen for small molecules that induce DNA re-replication in SW480 colon adenocarcinoma cells (AID 504364); further: 0% is about no effect
# Conditions: DNA re-replication phenotype (high-content imaging); series mostly up to 46.1 µM; activity (re-replication induction): at the top concentration
# Outline: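 Image-based qHTS: compounds were incubated with SW480 cells for 48 hr, nuclei stained with Hoechst, and per-nucleus fluorescence intensity scanned to flag cells with excess DNA content.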
row,SMILES,activity (re-replication induction)
1,Cc1nc2sccn2c(=O)c1CCN1CCC(=C(c2ccc(F)cc2)c2ccc(F)cc2)CC1,-0.42%
2,COc1cc(Cc2cnc(N)nc2N)cc(OC)c1OC,2.33%
3,C[C@]12CCC(=O)C=C1CC[C@@H]1[C@@H]2C(=O)C[C@@]2(C)[C@H]1CC[C@]2(O)C(=O)CO,-7.54%

# Biological target: Peptidyl-prolyl cis-trans isomerase NIMA-interacting 1 (Homo sapiens) (UniProt Q13526)
# Experiment: qHTS Validation Assay to Find Inhibitors of Pin1 (AID 504536; active means well fitted inhibition curve with a large enough effect in the polarisation, with a control signal flat, not every such curve was filed as active; the % refers to the polarisation;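 further: 0% = full Pin1 enzyme wells and -100% = no-enzyme wells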)
# Conditions: Pin1 fluorescence polarization peptide binding assay; series mostly up to 57.5 µM; activity, negative = inhibition: at the top concentration
# Outline: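 Fluorescence polarization competition: compounds (titration) displace HiFluor-488-labeled Pin1-1b peptide from Pin1 (0.3 uM final) in pH 7.5 HEPES buffer with DTT, 10 min at room temperature; %Activity normalized to no-enzyme wells, curves fitted.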
# Sequence of Peptidyl-prolyl cis-trans isomerase NIMA-interacting 1 (Homo sapiens) (Q13526 whole entry, looked up): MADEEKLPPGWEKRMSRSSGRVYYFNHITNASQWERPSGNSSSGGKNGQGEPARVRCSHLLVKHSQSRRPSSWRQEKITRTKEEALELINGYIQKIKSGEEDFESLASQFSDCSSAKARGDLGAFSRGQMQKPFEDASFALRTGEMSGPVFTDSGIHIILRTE
row,SMILES,"activity, negative = inhibition"
1,NC(=O)c1cn(Cc2c(F)cccc2F)nn1,9.59%
2,CN1CCN(CC(=O)N2c3ccccc3C(=O)Nc3cccnc32)CC1,-23.2%
3,COc1ccc2c(c1OC)C(=O)O[C@@H]2[C@H]1c2c(cc3c(c2OC)OCO3)CCN1C,2.17%
4,COc1ccc([C@@H]2Sc3ccccc3N(CCN(C)C)C(=O)[C@@H]2OC(C)=O)cc1,-12.6%
5,CCOC(=O)C1=C(C)NC(C)=C(C(=O)OC)C1c1cccc([N+](=O)[O-])c1 (configuration not stated),-19.8%
6,CC(C)COCC(CN(Cc1ccccc1)c1ccccc1)N1CCCC1 (configuration not stated),2.09%
7,C[n+]1cc2c3c(ccc2c2ccc4cc5c(cc4c21)OCO5)OCO3,0.194%
8,CN(C)C(=O)Oc1ccc[n+](C)c1,-1.78%
9,CCCC(C(=O)OCCN(CC)CC)(c1ccccc1)c1ccccc1,2.81%
10,COC(=O)C1=C(C)NC(C)=C(C(=O)OC(C)(C)CN(C)CCC(c2ccccc2)c2ccccc2)C1c1cccc([N+](=O)[O-])c1 (configuration not stated),6.49%
11,CCn1ccnc1CC1COc2ccccc2O1 (configuration not stated),-6.21%
12,NC1=NCC2c3ccccc3Cc3ccccc3N12 (configuration not stated),0.436%
13,Cc1nc2c([nH]1)c(=O)n(C)c(=O)n2Cc1ccco1,-0.462%
14,COc1cc(C(=O)OCCCN2CCCN(CCCOC(=O)c3cc(OC)c(OC)c(OC)c3)CC2)cc(OC)c1OC,-3.4%
